Experimental data published in the supplement of paper PMC8728848.
Only a selection was taken, and the strongest signals are over-represented in it overall.

Tests used:
Assay in all cases: glycan array binding signal (z-score within array); higher = stronger binding
Conditions in all cases: glycan notation: IUPAC condensed, linker removed
[1] = molecular target: Fuc(a1-2)Gal(b1-3)GalNAc(a1-3)[Fuc(a1-2)]Gal(b1-4)Glc
Procedure, shortened: (§1)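 The Consortium for Functional Glycomics database supplied 3228 glycan arrays, of which those lacking an available protein sequence were dropped. The binding signal, a within-array Z-score, was averaged across arrays of the same protein sequence and across linkers. Negative scores can be read as non-binding.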

[2] = molecular target: Fuc(a1-2)Gal(b1-3)GlcNAc(b1-3)Gal(b1-4)Glc
Procedure, shortened: as §1

[3] = molecular target: Fuc(a1-2)Gal(b1-3)GlcNAc(b1-3)[Gal(b1-4)GlcNAc(b1-6)]Gal(b1-4)Glc
Procedure, shortened: as §1

[4] = molecular target: Fuc(a1-2)Gal(b1-4)GlcNAc(b1-3)[Fuc(a1-2)Gal(b1-4)GlcNAc(b1-6)]GalNAc
Procedure, shortened: as §1

[5] = molecular target: Fuc(a1-2)Gal(b1-4)[Fuc(a1-3)]GlcNAc
Procedure, shortened: as §1

Fuc(a1-2)Gal6S(b1-4)Glc = molecular target: Fuc(a1-2)Gal6S(b1-4)Glc
Procedure, shortened: as §1

[6] = molecular target: Fuc(a1-2)[Gal(a1-3)]Gal(b1-3)GlcNAc
Procedure, shortened: as §1

[7] = molecular target: Fuc(a1-2)[Gal(a1-3)]Gal(b1-4)GlcNAc
Procedure, shortened: as §1

[8] = molecular target: Fuc(a1-2)[GalNAc(a1-3)]Gal(b1-3)GlcNAc(b1-2)Man(a1-3)[Fuc(a1-2)[GalNAc(a1-3)]Gal(b1-3)GlcNAc(b1-2)Man(a1-6)]Man(b1-4)GlcNAc(b1-4)GlcNAc
Procedure, shortened: as §1

[9] = molecular target: Fuc(a1-2)[GalNAc(a1-3)]Gal(b1-4)GlcNAc(b1-2)Man
Procedure, shortened: as §1

Gal(a1-3)Gal(b1-3)GlcNAc = molecular target: Gal(a1-3)Gal(b1-3)GlcNAc
Procedure, shortened: as §1

[10] = molecular target: Gal(a1-3)Gal(b1-3)GlcNAc(b1-2)Man
Procedure, shortened: as §1

[11] = molecular target: Gal(a1-3)Gal(b1-4)GlcNAc(b1-2)Man(a1-3)[Gal(a1-3)Gal(b1-4)GlcNAc(b1-2)Man(a1-6)]Man(b1-4)GlcNAc(b1-4)GlcNAc
Procedure, shortened: as §1

[12] = molecular target: Gal(b1-3)GlcNAc(b1-3)Gal(b1-3)GlcNAc
Procedure, shortened: as §1

[13] = molecular target: Gal(b1-3)[Fuc(a1-4)]GlcNAc(b1-2)Man
Procedure, shortened: as §1

[14] = molecular target: Gal(b1-3)[Fuc(a1-4)]GlcNAc(b1-2)Man(a1-3)[Gal(b1-3)[Fuc(a1-4)]GlcNAc(b1-2)Man(a1-6)]Man(b1-4)GlcNAc(b1-4)[Fuc(a1-6)]GlcNAc
Procedure, shortened: as §1

[15] = molecular target: Gal(b1-3)[Fuc(a1-4)]GlcNAc(b1-3)Gal(b1-3)[Fuc(a1-4)]GlcNAc
Procedure, shortened: as §1

[16] = molecular target: Gal(b1-3)[Neu5Ac(a2-6)]GalNAc
Procedure, shortened: as §1

[17] = molecular target: Gal(b1-4)GlcNAc(b1-2)Man(a1-3)[Gal(b1-4)GlcNAc(b1-2)Man(a1-6)]Man(b1-4)GlcNAc(b1-4)GlcNAc
Procedure, shortened: as §1

[18] = molecular target: Gal(b1-4)GlcNAc(b1-2)Man(a1-3)[GlcNAc(b1-4)][Gal(b1-4)GlcNAc(b1-2)Man(a1-6)]Man(b1-4)GlcNAc(b1-4)GlcNAc
Procedure, shortened: as §1

[19] = molecular target: Gal(b1-4)GlcNAc(b1-2)[Gal(b1-4)GlcNAc(b1-4)]Man(a1-3)[Gal(b1-4)GlcNAc(b1-2)[Gal(b1-4)GlcNAc(b1-6)]Man(a1-6)]Man(b1-4)GlcNAc(b1-4)GlcNAc
Procedure, shortened: as §1

[20] = molecular target: Gal(b1-4)GlcNAc(b1-2)[Gal(b1-4)GlcNAc(b1-4)]Man(a1-3)[GlcNAc(b1-4)][Gal(b1-4)GlcNAc(b1-2)Man(a1-6)]Man(b1-4)GlcNAc(b1-4)GlcNAc
Procedure, shortened: as §1

[21] = molecular target: Gal(b1-4)GlcNAc(b1-3)Gal(b1-3)GlcNAc
Procedure, shortened: as §1

[22] = molecular target: Gal(b1-4)GlcNAc(b1-3)Gal(b1-4)GlcNAc(b1-3)Gal(b1-4)GlcNAc(b1-3)Gal(b1-4)GlcNAc(b1-2)[Gal(b1-4)GlcNAc(b1-3)Gal(b1-4)GlcNAc(b1-3)Gal(b1-4)GlcNAc(b1-3)Gal(b1-4)GlcNAc(b1-6)]Man(a1-6)[Gal(b1-4)GlcNAc(b1-3)Gal(b1-4)GlcNAc(b1-3)Gal(b1-4)GlcNAc(b1-3)Gal(b1-4)GlcNAc(b1-2)Man(a1-3)]Man(b1-4)GlcNAc(b1-4)[Fuc(a1-6)]GlcNAc
Procedure, shortened: as §1

[23] = molecular target: Gal(b1-4)GlcNAc(b1-6)GalNAc
Procedure, shortened: as §1

[24] = molecular target: Gal(b1-4)GlcNAc(b1-6)[Gal(b1-4)GlcNAc(b1-3)]GalNAc
Procedure, shortened: as §1

[25] = molecular target: Gal3S(b1-3)[Fuc(a1-4)]GlcNAc
Procedure, shortened: as §1

Gal3S(b1-4)Glc6S = molecular target: Gal3S(b1-4)Glc6S
Procedure, shortened: as §1

Gal6S(b1-3)GlcNAc6S = molecular target: Gal6S(b1-3)GlcNAc6S
Procedure, shortened: as §1

[26] = molecular target: GalNAc(b1-3)Gal(a1-6)Gal(b1-4)Glc
Procedure, shortened: as §1

B1: EULS2 M1 (Oryza sativa) (protein)
chain: MVYCRANPNYAMTARNGAVVLAPANPKDEYQHWIKDMRWSTSIKDEEGYPAFALVNKATGQAIKHSLGQSHPVRLVPYNPEVMDESVLWTESRDVGNGFRCIRMVNNIYLNFDAFHGDKYHGGVRDGTDIVLWKLCEGDNQRWKIQPYYILEQKLISEEDLNSAVDHHHHHH
[1]
  glycan array binding signal (z-score): -0.333
[2]
  glycan array binding signal (z-score): -0.208
[3]
  glycan array binding signal (z-score): -0.34
[4]
  glycan array binding signal (z-score): -0.457
[5]
  glycan array binding signal (z-score): -0.363
Fuc(a1-2)Gal6S(b1-4)Glc
  glycan array binding signal (z-score): -1.48
[6]
  glycan array binding signal (z-score): 0.694
[7]
  glycan array binding signal (z-score): -0.349
[8]
  glycan array binding signal (z-score): 3.99
[9]
  glycan array binding signal (z-score): -1
Gal(a1-3)Gal(b1-3)GlcNAc
  glycan array binding signal (z-score): 3.45
[10]
  glycan array binding signal (z-score): -0.609
[11]
  glycan array binding signal (z-score): 0.844
[12]
  glycan array binding signal (z-score): -0.334
[13]
  glycan array binding signal (z-score): 1.75
[14]
  glycan array binding signal (z-score): 1.19
[15]
  glycan array binding signal (z-score): 3.42
[16]
  glycan array binding signal (z-score): 1.39
[17]
  glycan array binding signal (z-score): -0.312
[18]
  glycan array binding signal (z-score): 1.31
[19]
  glycan array binding signal (z-score): -0.584
[20]
  glycan array binding signal (z-score): 0.188
[21]
  glycan array binding signal (z-score): -0.203
[22]
  glycan array binding signal (z-score): 0.636
[23]
  glycan array binding signal (z-score): 0.271
[24]
  glycan array binding signal (z-score): -0.195
[25]
  glycan array binding signal (z-score): -0.905
Gal3S(b1-4)Glc6S
  glycan array binding signal (z-score): 2.56
Gal6S(b1-3)GlcNAc6S
  glycan array binding signal (z-score): 10.9
[26]
  glycan array binding signal (z-score): 2.84
